Screening results as filed in PubChem.
Mcl1 Bid PPI: Mcl-1/Bid interaction inhibition; inhibition, % at 21.7 µM; AID 1021; 220,000 compounds, 0.97% hits; TR-FRET Mcl-1/Bid-Dy647 peptide binding, 1536-well; Q07820;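 active = compounds that cut the binding signal by more than half at the single screening dose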;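 also: His-tagged Mcl-1 with europium anti-His antibody binding Bid BH3 peptide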
Target sequence (Q07820 whole entry, looked up): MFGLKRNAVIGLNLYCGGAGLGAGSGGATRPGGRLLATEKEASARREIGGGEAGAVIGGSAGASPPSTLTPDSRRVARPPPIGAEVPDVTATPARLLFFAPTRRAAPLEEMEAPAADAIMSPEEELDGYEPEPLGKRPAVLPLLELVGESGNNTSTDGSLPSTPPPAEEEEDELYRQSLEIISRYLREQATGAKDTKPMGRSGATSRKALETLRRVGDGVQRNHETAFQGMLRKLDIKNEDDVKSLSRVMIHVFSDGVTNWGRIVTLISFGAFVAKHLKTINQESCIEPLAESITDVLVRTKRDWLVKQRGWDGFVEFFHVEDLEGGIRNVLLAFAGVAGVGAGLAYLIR
GLD-1 RNA inh: GLD-1-TGE RNA interaction inhibition (C. elegans); Q17339; purified GLD-1 + fluorescein TGE RNA, fluorescence polarization; inhibition, % at 5.96 µM; 320,000 compounds, 0.44% hits; AID 2280;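 active = percent inhibition above a per-plate cutoff, the plate mean of test compounds plus 3 SD, cut at about 30% in these data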
MCL1 BIM primary: inhibitors of human MCL1 binding to BIM-BH3 peptide. Q07820. GST-MCL1 / FITC-Bim-BH3 fluorescence polarization. inhibition, % at 10.9 µM. 320,000 compounds, 0.68% hits;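 active = inhibition above the mean inhibition of all tested compounds plus 3 SD, set per campaign, cut at about 40% in these data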;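 also: higher means more loss of mP so more displacement of Bim peptide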
Bim-Mcl-1: inhibitors of Bim-Mcl-1 interaction, human. Q07820. Bead-based flow cytometry, Bim peptide-Mcl-1 binding. inhibition, % at 10 µM. 190,000 compounds, 0.1% hits. AID 1009; in the data active = inhibition above about 40%
Mcl1-Noxa inh: disrupts binding of human Mcl-1 to Noxa peptide; Q07820; TR-FRET Mcl-1/Noxa peptide binding, 2 h; inhibition, % at 21.7 µM; 220,000 compounds, 1.5% hits; AID 1022;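 active = compounds that cut the protein-peptide binding signal by more than 50% relative to plate controls in a single-dose test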;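 also: His-tagged Mcl-1 with rhodamine Noxa BH3 peptide and terbium anti-His antibody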
Bcl-xL primary: Bcl-xL (human) inhibition; Q07817; GST-Bcl-xL / FITC-Bim BH3 peptide fluorescence polarization; inhibition, % at 10.9 µM; 320,000 compounds, 0.7% hits;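 active = inhibition above the mean of all tested compounds plus 3 SD, cutoff set per campaign, cut at about 30% in these data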;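 also: inhibitors lower millipolarization by displacing the labeled peptide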
Target sequence (Q07817 whole entry, looked up): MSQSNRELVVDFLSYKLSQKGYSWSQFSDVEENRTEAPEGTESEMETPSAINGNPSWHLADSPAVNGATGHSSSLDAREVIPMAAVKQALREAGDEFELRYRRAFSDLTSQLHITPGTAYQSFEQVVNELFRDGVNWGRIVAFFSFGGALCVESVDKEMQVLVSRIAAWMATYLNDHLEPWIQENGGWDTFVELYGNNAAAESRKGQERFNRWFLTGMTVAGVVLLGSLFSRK
BCLXL inh confirm: Bcl-xL (human) inhibition, MCL1 counter-screen confirmation; shares compounds with MCL1 BIM primary; inhibition, % at 10.9 µM; AID 2166; 1,700 compounds, 54% hits; GST-Bcl-xL / FITC-Bim BH3 peptide FP binding;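 active = inhibition above a cutoff equal to the mean inhibition of all tested compounds plus 3 SD, cut at about 30% in these data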
MCL1 inh confirm: confirmation of human MCL1 and BIM-BH3 interaction inhibitors; shares compounds with MCL1 BIM primary; GST-MCL1 / FITC-Bim-BH3 fluorescence polarization; inhibition, % at 10.9 µM; 1,700 compounds, 61% hits;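 active = inhibition above the average of all tested compounds plus 3 SD, cut at about 40% in these data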
Each line names hits and unclear results; the compound was inactive in the other large screens (follow-up assays come after a bar, where shown). This is a sample that favours compounds with a hit; in the whole collection about 2.3% have one here.

COC(=O)CCC(=O)OC1(C)C(=O)C=C2C=C(c3ccsc3)OC=C2C1=O (stereo unspecified)	MCL1 BIM primary 51 (no result: Mcl1 Bid PPI, Bim-Mcl-1, Mcl1-Noxa inh) | BCLXL inh confirm inactive | MCL1 inh confirm 77
CS(=O)(=O)Nc1ccc(-c2cn3c(n2)SCC3)cc1	none (no result: Mcl1 Bid PPI, Bim-Mcl-1, Mcl1-Noxa inh)
Cc1ccsc1C1C=C(c2cccc(Br)c2)Nc2ncnn21 (stereo unspecified)	GLD-1 RNA inh 92, MCL1 BIM primary 118, Bcl-xL primary 110 | BCLXL inh confirm 71 | MCL1 inh confirm 83
O=S(=O)([N-]c1nc2ccccc2nc1-[n+]1ccc(-c2ccncc2)cc1)c1ccccc1	GLD-1 RNA inh 153, MCL1 BIM primary active, Bcl-xL primary 188 | BCLXL inh confirm 150 | MCL1 inh confirm 183
Cc1ccccc1C(=O)NCC(=O)OCCOc1ccc(C(C)C)c(C)c1	none (no result: Mcl1 Bid PPI, Bim-Mcl-1, Mcl1-Noxa inh)
COc1cc2c3nnc(-c4ccc(F)cc4)c-3cn(Cc3ccccc3)c2cc1OC	MCL1 BIM primary 68, Bcl-xL primary 82 | BCLXL inh confirm 64 | MCL1 inh confirm 63
CCOc1ccc2nc(NC(=O)c3ccccn3)sc2c1	MCL1 BIM primary 56 (no result: Bim-Mcl-1) | BCLXL inh confirm inactive | MCL1 inh confirm inactive
CC(=O)Nc1ccc(NC(=O)CSc2nnc(C3CC3)n2C)cc1	none
CCOc1ccc(NC(=O)c2cccc(-n3cccc3)c2)cc1S(=O)(=O)N1CCOCC1	MCL1 BIM primary 67 (no result: Mcl1 Bid PPI, Bim-Mcl-1, Mcl1-Noxa inh) | BCLXL inh confirm inactive | MCL1 inh confirm 56
Cc1ccc(S(=O)(=O)N2CC=C(C(=O)NCc3ccccc3)CC2)cc1	none
C[C@@H](OC(=O)c1[nH]cnc1C(=O)N1CCc2ccccc2C1)c1ccccc1	none (no result: Mcl1 Bid PPI, MCL1 BIM primary, Bim-Mcl-1, Mcl1-Noxa inh, Bcl-xL primary)
CN1CC=C2C(C#N)=C(N)C(C#N)(C#N)[C@H](c3cccs3)[C@H]2C1	GLD-1 RNA inh 79.0, MCL1 BIM primary 118.1, Bcl-xL primary 112.1 (no result: Bim-Mcl-1) | BCLXL inh confirm 62.9 | MCL1 inh confirm 70.8
CCOC(=O)C1(CC2CC2)CCN(Cc2ccc(OC)cc2F)CC1	none
CC(=O)c1cc(C#N)c(SCc2ccccc2)nc1C	none
CCOc1cc(C(c2c(O)nc(SC)[nH]c2=O)c2c(O)nc(SC)[nH]c2=O)ccc1O	GLD-1 RNA inh 68, MCL1 BIM primary 97, Bcl-xL primary 84 (no result: Mcl1 Bid PPI, Bim-Mcl-1, Mcl1-Noxa inh) | BCLXL inh confirm 65 | MCL1 inh confirm 76
[O-][n+]1c2ccccc2[n+]([O-])c2cc(O)ccc21	MCL1 BIM primary 46 (no result: Mcl1 Bid PPI, Bim-Mcl-1, Mcl1-Noxa inh) | BCLXL inh confirm 45 | MCL1 inh confirm 77
O=C(CN1CCN(S(=O)(=O)c2cc(C(F)(F)F)ccc2Cl)CC1)N1CCc2ccccc2C1	none (no result: Mcl1 Bid PPI, Bim-Mcl-1, Mcl1-Noxa inh)
Cc1cc(N2CCOCC2)nc2ccc(NC(=S)NCCN(C)C)cc12	none (no result: Mcl1 Bid PPI, Bim-Mcl-1, Mcl1-Noxa inh)
O=C(Nc1ccccc1)c1ccc2nc(-c3ccco3)c(-c3ccco3)nc2c1	MCL1 BIM primary 40.0, Mcl1-Noxa inh 100.9 | BCLXL inh confirm inactive | MCL1 inh confirm 46.6
CSc1cc(-c2ccccc2)n(Cc2ccccc2Cl)c(=O)c1C#N	none
O=C1NC(=S)SC1=C1CCCC1	MCL1 BIM primary 44 | BCLXL inh confirm inactive | MCL1 inh confirm 60
CCN1C(=O)c2ccc(C(=O)NCc3ccccc3)cc2C1=O	none
O=S(=O)([N-]c1nc2ccccc2nc1-[n+]1ccccc1)c1ccccc1	none
COc1cc2[nH]c(=S)nc(NC3CCCCCC3)c2cc1OC	none
Cc1cnc(C(=O)OCC(=O)Nc2ccc(Br)c(C)c2)cn1	none (no result: Mcl1 Bid PPI, Bim-Mcl-1, Mcl1-Noxa inh)
Cc1ccc(-n2c(SCC(=O)c3c(N)n(C)c(=O)n(C)c3=O)nc3sc4c(c3c2=O)CCCC4)c(C)c1	none
NC(=O)c1cc2c3ccccc3ccn2c1-c1ccccc1	GLD-1 RNA inh 50.7, MCL1 BIM primary 59.4, Bcl-xL primary 50.4 (no result: Bim-Mcl-1) | BCLXL inh confirm inactive | MCL1 inh confirm inactive
COc1cccc(CNC(=O)COC(=O)/C(C#N)=C/c2ccc(N(C)C)cc2)c1	GLD-1 RNA inh 123, MCL1 BIM primary 136, Bcl-xL primary 117 (no result: Mcl1 Bid PPI, Bim-Mcl-1, Mcl1-Noxa inh) | BCLXL inh confirm 89 | MCL1 inh confirm 116
O=C(NCc1ccco1)c1ccc(COc2ccc(Cl)cc2)cc1	none
Cc1cccc(N(C(=O)c2cnc3n(c2=O)CCS3)C2CCCCC2)c1	none (no result: Bim-Mcl-1)
COc1cccc(C(=O)Nc2ccc3c(c2)C(=O)c2ccccc2C3=O)c1	Mcl1 Bid PPI 74, MCL1 BIM primary 77, Mcl1-Noxa inh 75 | BCLXL inh confirm inactive | MCL1 inh confirm inactive
CCOC(=O)C(C)N1C(=O)S/C(=C\c2ccc(-c3ccccc3C(=O)O)o2)C1=O (stereo unspecified)	MCL1 BIM primary 58, Bcl-xL primary 31 (no result: Mcl1 Bid PPI, Bim-Mcl-1, Mcl1-Noxa inh) | BCLXL inh confirm 42 | MCL1 inh confirm 62
O=C1C(Br)=Cc2cccc3cccc1c23	GLD-1 RNA inh 83, MCL1 BIM primary 135, Bcl-xL primary 116 (no result: Bim-Mcl-1) | BCLXL inh confirm 97 | MCL1 inh confirm 133
COc1cccc(C(=O)/C=C/Nc2cccc(O)c2)c1	MCL1 BIM primary 94, Bcl-xL primary 86 | BCLXL inh confirm inactive | MCL1 inh confirm inactive
COc1cc(OC)cc(C(=O)NCCCCCCNC(=O)c2cc(OC)cc(OC)c2)c1	MCL1 BIM primary 48, Bcl-xL primary 44 (no result: Mcl1 Bid PPI, Bim-Mcl-1, Mcl1-Noxa inh) | BCLXL inh confirm 38 | MCL1 inh confirm 49
O=c1c(O)cccc2cc(O)c(O)c(O)c12	Mcl1 Bid PPI 92, MCL1 BIM primary 109, Mcl1-Noxa inh 104, Bcl-xL primary 86 (no result: Bim-Mcl-1) | BCLXL inh confirm 85 | MCL1 inh confirm 103
COc1cccc2c(SCC(=O)N/N=C/c3ccc(O)c(O)c3)cc(C)nc12	MCL1 BIM primary 43, Mcl1-Noxa inh 64 | BCLXL inh confirm 36 | MCL1 inh confirm 72
Cc1cc(-c2nnc3n2N=C(c2ccc(-c4ccccc4)cc2)CS3)n[nH]1	none
O=C(N/N=C/c1ccncc1)c1cc([N+](=O)[O-])cc([N+](=O)[O-])c1O	MCL1 BIM primary 43, Mcl1-Noxa inh 84 | BCLXL inh confirm inactive | MCL1 inh confirm 49
COc1ccc(-c2onc3ccc(Br)cc23)cc1	GLD-1 RNA inh 97, MCL1 BIM primary 132, Bcl-xL primary 113 | BCLXL inh confirm 111 | MCL1 inh confirm 134
O=C(NCc1ccccc1)c1ccc2nc(-c3ccco3)c(-c3ccco3)nc2c1	MCL1 BIM primary 81.2, Mcl1-Noxa inh 101.7, Bcl-xL primary 46.1 | BCLXL inh confirm 42.5 | MCL1 inh confirm 69.4
COc1ccc(NC(=O)CSc2nc(N)c(C(=O)Nc3ccc(N(C)C)cc3)s2)cc1	none
COc1ccccc1C(=O)NC(=O)Nc1c(C)cc(C)cc1C	none (no result: Mcl1 Bid PPI, Bim-Mcl-1, Mcl1-Noxa inh)
COc1ccc(Nc2nc3[nH]c(=O)cc(O)c3s2)cc1	none
